# “And” between values parts separate entries of the source, which are not always exact repeats. Equal entries are not always repeated. Inconclusive results are not listed. Where a call stands in place of a potency, no number is given. The source made the active and inactive calls. Unless noted, the call rests on the fitted dose curve; in most records, active means well fitted curve in the direction sought with a large enough effect; inconclusive means small, poorly fitted or top-dose-only effect, or another doubt; inactive means no such curve, though single readings can be large; an effect the other way counts as inactive or inconclusive.
# Assays:
# [1] = Validation of Assay for Modulators of Lamin A Splicing (AID 1459; active means well fitted curve in the direction sought with a large enough effect in the signal ratio; the % refers to the signal ratio;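 further: cells exposed to compound for two days before reading; ratio rise marks activators and ratio drop marks inhibitors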)
# Method in brief: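 Dual-reporter HeLa S3 line (lamin A-EGFP minigene, DsRed2) treated with compounds 48 hrs, 0.5% DMSO final. Endpoint: EGFP/DsRed2 total intensity ratio from laser-scanning microplate cytometry.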
# [2] = biological target: ATP-dependent DNA helicase Q1 (Homo sapiens) (UniProt P46063); test: qHTS Validation Assay for Inhibitors of RecQ-Like Dna Helicase 1 (RECQ1) (AID 2353)
# Method in brief: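 RECQ1T1 50 nM; forked duplex (20 bp + 30-nt ss tails) 200 nM, ATP 2 mM final; pH 8.0, 2 mM MgCl2, 2.5 ug/ml poly(dI-dC); 15 min compound preincubation; discontinuous kinetic read over 2 h at RT.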
# [3] = biological target: Galactokinase (Homo sapiens) (UniProt P51570); test: qHTS Validation Assay for Inhibitors of Human Galactokinase (GALK) (AID 493189)
# Method in brief: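 Enzyme activity is inferred from ATP consumption: human GALK phosphorylates galactose (100 uM) using 35 uM ATP for 1 h at room temperature, and luciferase-based Kinase-Glo Plus reports unconsumed ATP.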
# [4] = qHTS Assay for Lipid Storage Modulators (AID 1519; calls by dose curve); conditions: Drosophila S3 cells, BODIPY lipid droplet/cell ratio, laser cytometry, cells loaded with oleic acid; for activity change, negative = inhibition: at 57.5 µM (top of the series)
# Method in brief: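 Cells seeded at 5,000 per well were treated with compounds over a concentration series and loaded with oleic acid (400 uM, as added). Lipid droplet fluorescence (488 nm excitation, 500-530 nm channel) was read by laser-scanning cytometry and normalized to 20 uM Triacsin C.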
# [5] = qHTS drug screen for cell cycle checkpoint inhibitors in PARPi-resistant BRCA-mutant ovarian cancer cell lines. (AID 1963452; calls by dose curve; further: potency means the concentration at half of the fitted maximal effect); conditions: PEO1/OlaR viability, CellTiter-Glo luminescence, 96 h; for Z-AUC: stronger effect = lower value
# Method in brief: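 PEO1, PEO4 and PEO1/OlaR ovarian cancer cells, 600 per well, exposed 96 h at 37C to a dilution series. Viability read by CellTiter-Glo luminescence, normalized to DMSO and empty wells; activity summarized as Z-AUC.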
# [6] = measured here: cell count channel max response
# [7] = measured here: lipid channel max response
# ATP-dependent DNA helicase Q1 (Homo sapiens), sequence (P46063 whole entry, looked up): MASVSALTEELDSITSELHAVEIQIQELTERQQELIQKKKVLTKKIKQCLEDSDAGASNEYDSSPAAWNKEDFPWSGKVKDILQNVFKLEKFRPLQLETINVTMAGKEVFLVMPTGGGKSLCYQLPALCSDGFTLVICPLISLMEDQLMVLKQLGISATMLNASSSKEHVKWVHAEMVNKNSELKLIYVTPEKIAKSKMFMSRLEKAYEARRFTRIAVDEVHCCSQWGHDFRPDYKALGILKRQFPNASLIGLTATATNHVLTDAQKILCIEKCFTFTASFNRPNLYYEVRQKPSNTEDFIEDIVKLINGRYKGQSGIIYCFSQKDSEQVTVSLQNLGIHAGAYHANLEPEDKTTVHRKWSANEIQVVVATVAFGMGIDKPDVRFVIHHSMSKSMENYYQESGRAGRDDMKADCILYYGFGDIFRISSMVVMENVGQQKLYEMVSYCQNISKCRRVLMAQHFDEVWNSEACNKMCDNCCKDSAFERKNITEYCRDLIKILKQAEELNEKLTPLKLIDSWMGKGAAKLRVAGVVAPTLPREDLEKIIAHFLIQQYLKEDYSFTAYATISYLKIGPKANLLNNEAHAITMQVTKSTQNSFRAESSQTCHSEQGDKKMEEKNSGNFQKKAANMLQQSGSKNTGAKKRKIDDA
# Galactokinase (Homo sapiens), sequence (P51570 whole entry, looked up): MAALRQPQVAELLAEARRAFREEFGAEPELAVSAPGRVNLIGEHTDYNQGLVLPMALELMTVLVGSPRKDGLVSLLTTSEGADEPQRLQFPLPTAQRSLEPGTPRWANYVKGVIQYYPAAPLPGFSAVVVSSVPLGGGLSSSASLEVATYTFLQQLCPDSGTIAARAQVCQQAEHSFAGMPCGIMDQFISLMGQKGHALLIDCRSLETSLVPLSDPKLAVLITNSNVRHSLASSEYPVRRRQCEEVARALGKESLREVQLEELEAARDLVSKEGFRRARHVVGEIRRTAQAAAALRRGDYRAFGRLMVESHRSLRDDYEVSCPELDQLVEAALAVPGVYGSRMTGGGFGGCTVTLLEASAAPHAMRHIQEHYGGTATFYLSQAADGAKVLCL
smiles,measurement,setting,value
CC(C)(O)C1C2OC(=O)C1[C@]1(O)C[C@H]3O[C@]34C(=O)O[C@H]2[C@]14C (stereo partly specified) (tested in a mixture with another compound),outcome,[1],inactive
same,outcome,[2],inactive
same,outcome,[3],inactive
CCCCN1C2CCC1CC(OC(c1ccc(F)cc1)c1ccc(F)cc1)C2 (stereo unspecified),outcome,[1],inactive
same,outcome,[2],inactive
same,outcome,[3],inactive
C=CCN1CC[C@@]2(C)c3cc(O)ccc3CC1[C@@H]2C,outcome,[1],inactive
same,"activity change, negative = inhibition",[4],-0.315% (inactive)
same,max response,[4]; [6],26.7%
same,max response,[4]; [7],28.1%
same,outcome,[2],inactive
same,outcome,[3],inactive
CCCN(CCC)[C@@H]1CCc2c(F)ccc(O)c2C1,outcome,[1],inactive
same,outcome,[2],inactive
same,outcome,[3],inactive
CC1Cc2cc3c(cc2C(c2ccc(N)cc2)=NN1)OCO3 (stereo unspecified),outcome,[1],inactive
same,"activity change, negative = inhibition",[4],1.87% (inactive)
same,max response,[4]; [6],56.1%
same,max response,[4]; [7],60.1%
same,outcome,[2],inactive
same,outcome,[3],inactive
NNCc1cccc(O)c1,outcome,[1],inactive
same,outcome,[2],inactive
same,outcome,[3],inactive
COc1ccc2c3c1O[C@H]1C(=O)CC[C@@]4(O)C(C2)N(CC2CC2)CCC314 (stereo partly specified),outcome,[1],inactive
same,outcome,[2],inactive
same,outcome,[3],inactive
NCC#Cc1ccccc1,outcome,[1],inactive
same,"activity change, negative = inhibition",[4],-4.59% (inactive)
same,max response,[4]; [6],-80.1%
same,max response,[4]; [7],-81.6%
same,outcome,[2],inactive
same,outcome,[3],inactive
CCCN1CCCC(c2cccc(O)c2)C1 (stereo unspecified),outcome,[1],inactive
same,outcome,[2],inactive
same,outcome,[3],inactive
CCN(CC)C(=O)N[C@@H]1C[C@@H]2c3cccc4[nH]cc(c34)C[C@H]2N(C)C1,outcome,[1],inactive
same,"activity change, negative = inhibition",[4],-3.98% (inactive)
same,max response,[4]; [6],28.2%
same,max response,[4]; [7],24%
same,outcome,[2],inactive
same,outcome,[3],inactive
C[C@H]1C2Cc3ccc(O)cc3[C@]1(C)CCN2CC1CC1,outcome,[1],inactive
same,outcome,[2],inactive
same,outcome,[3],inactive
C/C1=C/C[C@@H](/C(C)=C/c2csc(C)n2)OC(=O)C[C@H](O)C(C)(C)C(=O)[C@H](C)[C@@H](O)[C@@H](C)CCC1,Potency,[5],0.0195 µM (active)
same,Z-AUC,[5]; measured here: PEO1 parental Z-AUC,-2.71
same,Z-AUC,[5]; measured here: PEO4 Z-AUC,-2.82
C[C@H]1OC[C@@H](C[N+](C)(C)C)O1,outcome,[1],inactive
same,outcome,[2],inactive
same,outcome,[3],inactive
CN1CCC23CCCC[C@H]2C1Cc1ccc(O)cc13 (stereo partly specified),outcome,[1],inactive
same,"activity change, negative = inhibition",[4],0.333% (inactive)
same,max response,[4]; [6],15.7%
same,max response,[4]; [7],15.2%
same,outcome,[2],inactive
same,outcome,[3],inactive
C[N+]1(C)C2CC(OC(=O)C(CO)c3ccccc3)CC1C1OC12 (stereo unspecified),outcome,[1],inactive
same,"activity change, negative = inhibition",[4],0.686% (inactive) and -2.43% (inactive)
same,max response,[4]; [6],53.9% and -15.4%
same,max response,[4]; [7],52.9% and -17%
same,outcome,[2],inactive
same,outcome,[3],inactive
CCCN1CCC[C@@H]2Cc3n[nH]cc3C[C@H]21,outcome,[1],inactive
same,"activity change, negative = inhibition",[4],3.49% (inactive)
same,max response,[4]; [6],9.58%
same,max response,[4]; [7],14.1%
same,outcome,[2],inactive
same,outcome,[3],inactive
Oc1ccc2c3c1O[C@H]1[C@@H](O)CC[C@@]4(O)C(C2)N(CC2CCC2)CCC314 (stereo partly specified),outcome,[1],inactive
same,outcome,[2],inactive
same,outcome,[3],inactive
CCN1C[C@]2(C)CC[C@H](O)[C@@]34[C@@H]5C[C@@H]6[C@@H](OC)C[C@@](O)(C5[C@H]6O)[C@@H](C[C@@H]23)[C@@H]14,outcome,[1],inactive
same,"activity change, negative = inhibition",[4],1.56% (inactive)
same,max response,[4]; [6],-17.1%
same,max response,[4]; [7],-16.8%
same,outcome,[2],inactive
same,outcome,[3],inactive
CC[C@@H](CO)NC(=O)[C@H]1C=C2c3cccc4c3c(cn4C)C[C@H]2N(C)C1,outcome,[1],inactive
same,"activity change, negative = inhibition",[4],2.02% (inactive)
same,max response,[4]; [6],18.8%
same,max response,[4]; [7],22.3%
same,outcome,[2],inactive
same,outcome,[3],inactive
N#CC(=Cc1ccc(O)c(O)c1)C(N)=S,outcome,[1],inactive
same,outcome,[2],inactive
same,outcome,[3],inactive
COc1cc(C[C@@H](C)N)c(OC)cc1I,outcome,[1],inactive
same,outcome,[2],inactive
same,outcome,[3],inactive
CCCN(CCC)C(=O)Cc1c(-c2ccc(Cl)cc2)nc2c(Cl)cc(Cl)cn12,outcome,[1],inactive
same,"activity change, negative = inhibition",[4],1.58% (inactive)
same,max response,[4]; [6],-21.2%
same,max response,[4]; [7],-20.1%
same,outcome,[2],inactive
same,outcome,[3],inactive
C#CCN(C)C(C)Cc1ccccc1 (stereo unspecified),outcome,[1],inactive
same,"activity change, negative = inhibition",[4],2.75% (inactive)
same,max response,[4]; [6],64.3%
same,max response,[4]; [7],65.5%
same,outcome,[2],inactive
same,outcome,[3],inactive
COc1ccc2c(c1O)-c1cccc3c1C(C2)N(C)CC3 (stereo unspecified),outcome,[1],inactive
same,outcome,[2],inactive
same,outcome,[3],inactive
CC12CCC3C(CCC4=C(O)C(=O)CCC43C)C1CCC2=O (stereo unspecified),outcome,[1],inactive
same,outcome,[2],inactive
same,outcome,[3],inactive
CCNC(=O)[C@H]1O[C@@H](n2cnc3c(N)ncnc32)[C@H](O)[C@H]1O,outcome,[1],inactive
same,outcome,[2],inactive
same,outcome,[3],inactive
CCC(CO)NC(=O)[C@@H]1C=C2c3cccc4[nH]cc(c34)C[C@H]2N(C)C1 (stereo partly specified),outcome,[1],inactive
same,"activity change, negative = inhibition",[4],0.713% (inactive)
same,max response,[4]; [6],-10.2%
same,max response,[4]; [7],-11.2%
same,outcome,[2],inactive
same,outcome,[3],inactive
C[C@]12CC[C@H]3[C@@H](CCC4C[C@H](O)CC[C@@]43C)[C@@H]1CC[C@@H]2O (stereo partly specified),outcome,[1],inactive
same,outcome,[2],inactive
same,outcome,[3],inactive
COc1cc(C=C(C#N)C#N)cc(O)c1O,outcome,[1],inactive
same,"activity change, negative = inhibition",[4],-2.14% (inactive)
same,max response,[4]; [6],23.5%
same,max response,[4]; [7],22.3%
same,outcome,[2],inactive
same,outcome,[3],inactive
NC(Cn1ccc(=O)[nH]c1=O)C(=O)O (stereo unspecified),outcome,[1],inactive
same,"activity change, negative = inhibition",[4],-1.49% (inactive)
same,max response,[4]; [6],-18.2%
same,max response,[4]; [7],-23.6%
same,outcome,[2],inactive
same,outcome,[3],inactive
CN1C[C@@H](CS(=O)(=O)N(C)C)C[C@@H]2c3cccc4c3c(cn4C)C[C@H]21,outcome,[1],inactive
same,outcome,[2],inactive
same,outcome,[3],inactive
CCCN1CCC[C@@H](c2cccc(C#N)c2)C1,outcome,[1],inactive
same,outcome,[2],inactive
same,outcome,[3],inactive
COC(=O)C(N)CCCN=C(N)N[N+](=O)[O-] (stereo unspecified),outcome,[1],inactive
same,outcome,[2],inactive
same,outcome,[3],inactive

# Reference: PubChem BioAssay (NCATS)
